Laboratory results as given in PubChem BioAssay (EPA / NIEHS).
Activity calls are given as the source filed them. Rule for the calls: active = hit-call score of the fitted dose curve at least 0.9, where 1 is the maximum; inactive = score below 0.9.

Key:
Settings in all cases: mRNA level, 48 h; actives raise or lower the signal
[1] = read-out: Hypoxia-inducible factor 1-alpha (Homo sapiens) (UniProt Q16665); experiment: LTEA_HepaRG_HIF1A: Life Technologies and Expression Analysis (LTEA) Assay for Hypoxia-inducible factor 1 (HIF1A) Trancription factor using HepaRG (AID 2283503)
Method in brief: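 Differentiated HepaRG cells in serum-free induction medium exposed 48 h, in duplicate, to 8-point half-log series from 100 uM in 0.5% DMSO. HIF1A mRNA measured by TaqMan qRT-PCR, normalized to ACTB/GAPDH/POLR2A, fitted bidirectionally versus DMSO.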

[2] = read-out: 3-Hydroxy-3-Methylglutaryl-CoA Synthase 2 (HMGCS2), HMGCS2 (gene 3158); experiment: LTEA_HepaRG_HMGCS2: Life Technologies and Expression Analysis (LTEA) Assay for 3-Hydroxy-3-Methylglutaryl-CoA Synthase 2 (HMGCS2) using HepaRG (AID 2283504)
Method in brief: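 HepaRG, plated 48 h then switched to serum-free induction media; cmpd 8-pt, max 100 uM, 1/2-log, 0.5% DMSO, n=2, 48 h. HMGCS2 mRNA by Fluidigm TaqMan qRT-PCR, ACTB/GAPDH/POLR2A norm; bidirectional fit vs DMSO.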

HGF (gene 3082) = experiment: LTEA_HepaRG_HGF: Life Technologies and Expression Analysis (LTEA) Assay for Hepatocyte Growth Facto (HGF) using HepaRG (AID 2283505)
Method in brief: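 Read-out is HGF transcript level by qRT-PCR, normalized to three housekeeping genes, fitted bidirectionally against 0.5% DMSO vehicle. Human HepaRG cells received test chemicals for 48 h at up to 100 uM.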

[3] = read-out: Insulin Like Growth Factor 1 (IGF1), IGF1 (gene 3479); experiment: LTEA_HepaRG_IGF1: Life Technologies and Expression Analysis (LTEA) Assay for Insulin Like Growth Factor 1 (IGF1) using HepaRG (AID 2283506)
Method in brief: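 HepaRG, plated 48 h, then switched to serum-free induction media; test chemical 8-pt half-log from 100 uM (0.5% DMSO), duplicate, 48 h. Lysis in RLT, TaqMan qRT-PCR, norm. ACTB/GAPDH/POLR2A. Bidirectional fit vs DMSO.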

[4] = read-out: Intercellular Adhesion Molecule 1 (ICAM1), ICAM1 (gene 3383); experiment: LTEA_HepaRG_ICAM1: Life Technologies and Expression Analysis (LTEA) Assay for Intercellular Adhesion Molecule 1 (ICAM1) using HepaRG (AID 2283507)
Method in brief: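 Readout is qRT-PCR mRNA level, normalized to three housekeeping genes and fitted bidirectionally against 0.5% DMSO vehicle. Human HepaRG cultures received compound for 48 h, top concentration 100 uM with half-log dilutions.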

[5] = read-out: Insulin-like growth factor-binding protein 1 (IGFBP1), IGFBP1 (gene 3484); experiment: LTEA_HepaRG_IGFBP1: Life Technologies and Expression Analysis (LTEA) Assay for Insulin-like growth factor-binding protein 1 (IGFBP1) using HepaRG (AID 2283508)
Method in brief: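 Thawed HepaRG cells are plated for 48 h, switched to serum-free induction medium, then dosed in duplicate for another 48 h (100 uM top, half-log steps). Lysates in RLT go to qRT-PCR, and gain or loss of signal is fitted relative to vehicle.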

[6] = read-out: Interleukin 6 (IL6), IL6 (gene 3569); experiment: LTEA_HepaRG_IL6: Life Technologies and Expression Analysis (LTEA) Assay for Interleukin 6 (IL6) using HepaRG (AID 2283509)
Method in brief: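 Differentiated human HepaRG cells, plated 48 h then switched to serum-free induction medium, were exposed in duplicate for 48 h to eight half-log concentrations up to 100 uM in 0.5% DMSO. IL6 mRNA measured by qRT-PCR, normalized to ACTB/GAPDH/POLR2A.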

[7] = read-out: Interleukin 6 Receptor (IL6R), IL6R (gene 3570); experiment: LTEA_HepaRG_IL6R: Life Technologies and Expression Analysis (LTEA) Assay for Interleukin 6 Receptor (IL6R) using HepaRG (AID 2283510)
Method in brief: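 Readout is IL6R transcript level by TaqMan qRT-PCR, normalized to three housekeeping genes and fitted bidirectionally against 0.5% DMSO controls. Human HepaRG cells received chemicals for 48 h in serum-free induction medium, highest concentration 100 uM.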

[8] = read-out: Potassium channel subfamily K member 1 (KCNK1), KCNK1 (gene 3775); experiment: LTEA_HepaRG_KCNK1: Life Technologies and Expression Analysis (LTEA) Assay for Potassium channel subfamily K member 1 (KCNK1) using HepaRG (AID 2283511)
Method in brief: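 Differentiated human HepaRG cells in serum-free induction medium were exposed in duplicate for 48 h to 8 half-log concentrations up to 100 uM in 0.5% DMSO. KCNK1 mRNA was measured by TaqMan qRT-PCR, normalized to ACTB, GAPDH and POLR2A, and fitted bidirectionally versus DMSO.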

[9] = read-out: Keratin 19 (KRT19), KRT19 (gene 3880); experiment: LTEA_HepaRG_KRT19: Life Technologies and Expression Analysis (LTEA) Assay for Keratin 19 (KRT19) using HepaRG (AID 2283512)
Method in brief: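 KRT19 transcript levels, measured by Fluidigm qRT-PCR against three housekeeping genes, are fitted for gain or loss of signal relative to DMSO. Human HepaRG cells receive test chemicals (top 100 uM, half-log steps, 0.5% DMSO) for 48 hours.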

[10] = read-out: JUN Transcription Factor, JUN (gene 3725); experiment: LTEA_HepaRG_JUN: Life Technologies and Expression Analysis (LTEA) Assay for JUN Transcription Factor using HepaRG (AID 2283513)
Method in brief: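 Cells plated 48 h, medium switched to serum-free induction medium, then dosed 48 h (100 uM top, half-log dilutions, 0.5% DMSO). RNA isolated; JUN measured by qRT-PCR against three housekeeping genes; gain or loss fitted relative to DMSO.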

[11] = read-out: Lipoprotein lipase (LPL), LPL (gene 4023); experiment: LTEA_HepaRG_LPL: Life Technologies and Expression Analysis (LTEA) Assay for Lipoprotein lipase (LPL) using HepaRG (AID 2283515)
Method in brief: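 Differentiated human HepaRG cells in serum-free induction medium were exposed in duplicate for 48 h to eight half-log concentrations (top 100 uM) in 0.5% DMSO. LPL mRNA was quantified by TaqMan qRT-PCR, normalized to ACTB, GAPDH and POLR2A.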

[12] = read-out: MicroRNA 122 (MIR122), gene 406906; experiment: LTEA_HepaRG_MIR122: Life Technologies and Expression Analysis (LTEA) Assay for MicroRNA 122 (MIR122) using HepaRG (AID 2283516); note: the transcript read is the microRNA miR-122
Method in brief: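 HepaRG plated 48 h, switched to serum-free induction medium, then treated in duplicate for 48 h (100 uM top, half-log steps, 0.5% DMSO vehicle). RNA isolated, qRT-PCR performed, concentration-response fitted both directions relative to DMSO.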

[13] = read-out: matrix metalloproteinase-10 (MMP10), MMP10 (gene 4319); experiment: LTEA_HepaRG_MMP10: Life Technologies and Expression Analysis (LTEA) Assay for matrix metalloproteinase-10 (MMP10) using HepaRG (AID 2283517)
Method in brief: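 HepaRG, collagen I, ~100,000 cells/well; serum-free induction medium; 48 h exposure, duplicate, 8-pt half-log to 100 uM, 0.5% DMSO. Readout: TaqMan qRT-PCR, normalized to ACTB/GAPDH/POLR2A; bidirectional fit vs DMSO.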

MYC, MYC (gene 4609) = experiment: LTEA_HepaRG_MYC: Life Technologies and Expression Analysis (LTEA) Assay for MYC using HepaRG (AID 2283518)
Method in brief: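 HepaRG, ~100,000 cells/well, collagen I; 48 h plating; serum-free induction medium; 48 h dosing, duplicate, 100 uM top, half-log, 0.5% DMSO; total RNA → qRT-PCR MYC; gain/loss fit vs DMSO.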

[14] = read-out: matrix metalloproteinase-3 (MMP3), MMP3 (gene 4314); experiment: LTEA_HepaRG_MMP3: Life Technologies and Expression Analysis (LTEA) Assay for matrix metalloproteinase-3 (MMP3) using HepaRG (AID 2283519)
Method in brief: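 Differentiated human HepaRG cells, plated 48 h on collagen I, were exposed in duplicate for 48 h in serum-free induction medium to eight half-log concentrations up to 100 uM in 0.5% DMSO. MMP3 mRNA was quantified by TaqMan qRT-PCR, normalised to ACTB, GAPDH and POLR2A.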

[15] = read-out: Paternally Expressed 10 (PEG10), PEG10 (gene 23089); experiment: LTEA_HepaRG_PEG10: Life Technologies and Expression Analysis (LTEA) Assay for Paternally Expressed 10 (PEG10) using HepaRG (AID 2283520)
Method in brief: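 HepaRG, 48 h post-plating → serum-free induction medium → 48 h chemical exposure (duplicate, 8-pt, max 100 uM, half-log, 0.5% DMSO) → lysis in RLT → TaqMan qRT-PCR for PEG10, ACTB/GAPDH/POLR2A normalisation.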

[16] = read-out: Nuclear factor NF-kappa-B p105 subunit (Homo sapiens) (UniProt P19838); experiment: LTEA_HepaRG_NFKB1: Life Technologies and Expression Analysis (LTEA) Assay for Nuclear Factor Kappa B Subunit 1 (NFKB1) using HepaRG (AID 2283521);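 note: TaqMan qRT-PCR transcript normalised to ACTB GAPDH and POLR2A housekeeping genes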
Method in brief: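 NFKB1 transcript was measured by TaqMan qRT-PCR on Fluidigm arrays, normalised to three housekeeping genes and fitted in both directions against 0.5% DMSO. HepaRG cells were dosed in duplicate for 48 h in serum-free induction medium, eight half-log steps from 100 uM.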

[17] = read-out: Protein phosphatase 2A (PPP2R4), PTPA (gene 5524); experiment: LTEA_HepaRG_PPP2R4: Life Technologies and Expression Analysis (LTEA) Assay for Protein phosphatase 2A (PPP2R4) using HepaRG (AID 2283522)
Method in brief: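 Readout is PPP2R4 transcript level by microfluidic qRT-PCR after 48 h chemical treatment of human HepaRG liver cells. Concentrations spanned 100 uM downward in half-log steps; gain or loss of signal was fitted relative to DMSO.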

Chain of Hypoxia-inducible factor 1-alpha (Homo sapiens) (Q16665 whole entry, looked up): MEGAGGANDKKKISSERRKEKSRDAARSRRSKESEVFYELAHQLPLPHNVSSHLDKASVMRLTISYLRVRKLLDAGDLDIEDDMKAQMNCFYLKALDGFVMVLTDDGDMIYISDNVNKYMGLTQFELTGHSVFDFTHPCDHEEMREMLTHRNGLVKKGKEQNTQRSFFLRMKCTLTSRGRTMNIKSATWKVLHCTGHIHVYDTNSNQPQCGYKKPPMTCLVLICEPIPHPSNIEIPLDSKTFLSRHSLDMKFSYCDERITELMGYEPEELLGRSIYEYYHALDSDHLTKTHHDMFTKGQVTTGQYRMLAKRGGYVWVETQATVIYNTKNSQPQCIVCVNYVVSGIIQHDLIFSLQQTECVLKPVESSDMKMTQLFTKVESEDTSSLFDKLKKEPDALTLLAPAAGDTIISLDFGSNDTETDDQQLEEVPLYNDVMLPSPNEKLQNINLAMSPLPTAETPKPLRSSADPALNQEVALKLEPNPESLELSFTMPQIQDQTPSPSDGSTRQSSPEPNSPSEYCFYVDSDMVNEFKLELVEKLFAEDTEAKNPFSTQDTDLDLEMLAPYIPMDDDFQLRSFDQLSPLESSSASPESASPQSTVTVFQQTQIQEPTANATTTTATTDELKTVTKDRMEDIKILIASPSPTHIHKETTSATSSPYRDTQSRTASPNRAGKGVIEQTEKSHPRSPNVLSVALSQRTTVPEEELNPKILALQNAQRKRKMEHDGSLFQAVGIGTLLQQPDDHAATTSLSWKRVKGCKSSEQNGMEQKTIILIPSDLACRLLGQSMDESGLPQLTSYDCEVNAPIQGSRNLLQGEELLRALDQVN
Chain of Nuclear factor NF-kappa-B p105 subunit (Homo sapiens) (P19838 whole entry, looked up): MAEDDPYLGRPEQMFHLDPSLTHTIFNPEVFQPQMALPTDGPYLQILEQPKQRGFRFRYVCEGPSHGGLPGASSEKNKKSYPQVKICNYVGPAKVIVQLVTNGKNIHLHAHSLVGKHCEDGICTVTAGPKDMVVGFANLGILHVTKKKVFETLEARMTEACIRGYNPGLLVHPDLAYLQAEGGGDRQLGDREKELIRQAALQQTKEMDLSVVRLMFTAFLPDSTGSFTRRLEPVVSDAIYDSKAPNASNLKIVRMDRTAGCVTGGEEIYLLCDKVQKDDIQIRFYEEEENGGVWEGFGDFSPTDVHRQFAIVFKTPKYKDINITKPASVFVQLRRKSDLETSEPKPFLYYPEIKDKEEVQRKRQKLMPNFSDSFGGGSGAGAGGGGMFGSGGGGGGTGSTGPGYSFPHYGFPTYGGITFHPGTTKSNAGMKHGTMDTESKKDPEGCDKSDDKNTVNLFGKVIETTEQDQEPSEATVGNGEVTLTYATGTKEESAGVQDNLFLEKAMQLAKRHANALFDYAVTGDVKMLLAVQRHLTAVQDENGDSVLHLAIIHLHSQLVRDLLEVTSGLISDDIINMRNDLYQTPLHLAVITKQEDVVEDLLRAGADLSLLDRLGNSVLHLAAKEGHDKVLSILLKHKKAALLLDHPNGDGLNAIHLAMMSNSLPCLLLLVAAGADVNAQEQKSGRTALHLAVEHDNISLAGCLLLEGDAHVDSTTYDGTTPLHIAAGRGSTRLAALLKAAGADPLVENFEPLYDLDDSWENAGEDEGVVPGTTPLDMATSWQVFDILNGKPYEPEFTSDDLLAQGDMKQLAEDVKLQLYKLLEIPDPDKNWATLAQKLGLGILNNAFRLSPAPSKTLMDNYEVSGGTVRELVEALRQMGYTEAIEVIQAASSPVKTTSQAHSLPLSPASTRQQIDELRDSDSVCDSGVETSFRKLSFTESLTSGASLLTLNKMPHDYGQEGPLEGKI

CNC(=O)Oc1ccccc1OC(C)C
outcome [1]: inactive | outcome [2]: inactive | outcome (HGF (gene 3082)): inactive | outcome [3]: inactive | outcome [4]: inactive | outcome [5]: inactive | outcome [6]: inactive | outcome [7]: inactive | outcome [8]: inactive | outcome [9]: inactive | outcome [10]: inactive | outcome [11]: inactive | outcome [12]: inactive | outcome [13]: inactive | outcome (MYC, MYC (gene 4609)): inactive | outcome [14]: inactive | outcome [15]: inactive | outcome [16]: inactive | outcome [17]: inactive

CC(C)OC(=O)Nc1cccc(Cl)c1
outcome [1]: inactive | outcome [2]: inactive | outcome (HGF (gene 3082)): inactive | outcome [3]: inactive | outcome [4]: inactive | outcome [5]: inactive | outcome [6]: inactive | outcome [7]: inactive | outcome [8]: inactive | outcome [9]: inactive | outcome [10]: inactive | outcome [11]: inactive | outcome [12]: inactive | outcome [13]: inactive | outcome (MYC, MYC (gene 4609)): inactive | outcome [14]: inactive | outcome [15]: inactive | outcome [16]: inactive | outcome [17]: inactive

C[C@H]1[C@H](c2ccc(Cl)cc2)SC(=O)N1C(=O)NC1CCCCC1
outcome [1]: inactive | AC50 [2]: 38.2 µM (active) | outcome (HGF (gene 3082)): inactive | AC50 [3]: 40.1 µM (active) | AC50 [4]: 81.3 µM (active) | AC50 [5]: 75.4 µM (active) | AC50 [6]: 77.7 µM (active) | outcome [7]: inactive | outcome [8]: inactive | AC50 [9]: 50 µM (active) | outcome [10]: inactive | AC50 [11]: 60.7 µM (active) | AC50 [12]: 60 µM (active) | AC50 [13]: 79.5 µM (active) | AC50 (MYC, MYC (gene 4609)): 71.1 µM (active) | outcome [14]: inactive | AC50 [15]: 12.8 µM (active) | AC50 [17]: 50 µM (active)
